Several values for one entry are separate records, joined by “and”; a condition that tells them apart may be missing. Equal entries are not always repeated. Some structures have more than one record in an assay (separate samples or runs), and their calls can disagree. Activity calls are given as the source filed them. The calls were made as follows: active = hit-call score of the fitted dose curve at least 0.9, where 1 is the maximum; inactive = score below 0.9.
How the values were obtained:
[1] = read-out: Thrombomodulin, THBD (gene 7056); assay: BSK_3C_Thrombomodulin: BioMAP Diversity Plus: 3C Assay for Thrombomodulin Biomarker Activity (AID 2283029); settings: primary human endothelial cells (HUVEC); actives raise or lower the signal
Procedure, shortened: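 Endothelial cells from umbilical vein are dosed with test chemical and incubated 24 h. Thrombomodulin is then quantified by ELISA, with DMSO serving as negative control and activity baseline.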

[2] = read-out: Urokinase-type plasminogen activator receptor (uPAR), PLAUR (gene 5329); assay: BSK_4H_uPAR: BioMAP Diversity Plus: 4H Assay for Urokinase-type plasminogen activator receptor (uPAR) Biomarker Activity (AID 2283030); settings: primary human endothelial cells (HUVEC); actives raise or lower the signal
Procedure, shortened: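 uPAR level read by ELISA on HUVEC cultures (BioMAP 4H) 24 h post-dosing, analyzed for gain or loss relative to DMSO. Parallel SRB staining assessed overt cytotoxicity.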

[3] = read-out: Vascular endothelial growth factor receptor 2 (Homo sapiens) (UniProt P35968); assay: BSK_4H_VEGFRII: BioMAP Diversity Plus: 4H Assay for Vascular endothelial growth factor receptor 2 (VEGFR2) Biomarker Activity (AID 2283031); settings: primary human endothelial cells (HUVEC); actives raise or lower the signal;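 as to AC50: cell-surface VEGFR2 protein level quantified by ELISA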
Procedure, shortened: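 Measured by ELISA after 24 h of compound treatment: VEGFR2 on primary human umbilical vein endothelial cells, fitted in both directions relative to DMSO. Parallel cultures received SRB staining (560 nm) for overt cytotoxicity.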

[4] = read-out: Human Leukocyte Antigen - DR isotype (HLADR), HLA-DRA (gene 3122); assay: BSK_BE3C_HLADR: BioMAP Diversity Plus: BE3C Assay for Human Leukocyte Antigen - DR isotype (HLADR) Biomarker Activity (AID 2283032); settings: primary human bronchial epithelial cells; actives raise or lower the signal
Procedure, shortened: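 Chemicals are dosed onto BE3C bronchial epithelial cultures of human origin and left 24 h. HLA-DR is then measured by ELISA, and the endpoint is fitted in both directions using DMSO as the activity baseline.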

[5] = read-out: Vascular cell adhesion molecule 1 (VCAM1), VCAM1 (gene 7412); assay: BSK_4H_VCAM1: BioMAP Diversity Plus: 4H Assay for Vascular cell adhesion molecule 1 (VCAM1) Biomarker Activity (AID 2283033); settings: primary human endothelial cells (HUVEC); actives raise or lower the signal;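 as to outcome: cell-surface VCAM-1 protein measured by ELISA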
Procedure, shortened: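 Chemicals are added to primary human umbilical vein endothelial cells. After 24 h, VCAM-1 levels are measured by ELISA. Values come from bidirectional fitting referenced to DMSO.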

[6] = read-out: Interferon-gamma inducible Protein 10 (IP10), CXCL10 (gene 3627); assay: BSK_BE3C_IP10: BioMAP Diversity Plus: BE3C Assay for Interferon-gamma inducible Protein 10 (IP10) Biomarker Activity (AID 2283034); settings: primary human bronchial epithelial cells; actives raise or lower the signal
Procedure, shortened: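 IP-10 quantified by ELISA serves as the endpoint. Cells: primary human bronchial epithelium, read 24 h after compound addition. Activity is derived by bidirectional fitting with DMSO as negative control.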

[7] = read-out: Monokine induced gamma interferon (MIG), CXCL9 (gene 4283); assay: BSK_BE3C_MIG: BioMAP Diversity Plus: BE3C Assay for Monokine induced gamma interferon (MIG) Biomarker Activity (AID 2283035); settings: primary human bronchial epithelial cells; actives raise or lower the signal;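 as to outcome: MIG protein measured by ELISA in BE3C cultures after 24 h of dosing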
Procedure, shortened: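 ELISA quantified MIG after 24 h exposure of primary bronchial epithelial cultures, analysed in both directions relative to DMSO. Cytotoxicity tracked in parallel cultures by sulforhodamine B staining.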

[8] = read-out: Transforming growth factor beta 1 (TGFb1), TGFB1 (gene 7040); assay: BSK_BE3C_TGFb1: BioMAP Diversity Plus: BE3C Assay for Transforming growth factor beta 1 (TGFb1) Biomarker Activity (AID 2283036;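 as to outcome: TGF-b1 protein level measured by ELISA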); settings: primary human bronchial epithelial cells; actives raise or lower the signal
Procedure, shortened: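 Bronchial epithelial primary cells are treated with test chemical, then TGF-b1 is quantified by ELISA after 24 hours. Values derive from bidirectional fitting against DMSO, with cytotoxicity checked by SRB staining in parallel cultures.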

[9] = read-out: Plasminogen activator inhibitor-1 (PAI1), SERPINE1 (gene 5054); assay: BSK_BE3C_PAI1: BioMAP Diversity Plus: BE3C Assay for Plasminogen activator inhibitor-1 (PAI1) Biomarker Activity (AID 2283037); settings: primary human bronchial epithelial cells; actives raise or lower the signal
Procedure, shortened: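 Values derive from bidirectional fitting against DMSO baseline of PAI-1 levels, measured by ELISA in human bronchial epithelial cells 24 h after compound addition.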

[10] = read-out: urokinase plasminogen activator (uPA), PLAU (gene 5328); assay: BSK_BE3C_uPA: BioMAP Diversity Plus: BE3C Assay for urokinase plasminogen activator (uPA) Biomarker Activity (AID 2283038); settings: primary human bronchial epithelial cells; actives raise or lower the signal;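 as to outcome: uPA protein level quantified by ELISA in cell cultures; uPA read one day after compound addition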
Procedure, shortened: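 ELISA for uPA on human primary bronchial epithelial cultures 24 h post-treatment, gain or loss against DMSO. Parallel SRB staining (0.1% after 10% TCA fixation, 560 nm) assessed overt cytotoxicity.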

| SMILES | outcome [1] | outcome [2] | outcome [3] | outcome [4] | outcome [5] | outcome [6] | outcome [7] | outcome [8] | outcome [9] | outcome [10] | AC50 [1] | AC50 [3] | AC50 [4] | AC50 [5] | AC50 [6] | AC50 [7] | AC50 [8] | AC50 [9] | AC50 [10] | AC50 [2] |
| --- | --- | --- | --- | --- | --- | --- | --- | --- | --- | --- | --- | --- | --- | --- | --- | --- | --- | --- | --- | --- |
| C[C@]12CCC(=O)C=C1CC[C@@H]1[C@@H]2CC[C@@]2(C)[C@H]1CC[C@]2(C)O | inactive | inactive | inactive | inactive | inactive | inactive | inactive | inactive | inactive | inactive | – | – | – | – | – | – | – | – | – | – |
| Oc1c(Cl)c(Cl)c(Cl)c(Cl)c1Cl | inactive | – | inactive | – | – | – | – | inactive | – | – | 20 µM (active) | 11.6 µM (active) | 8.2 µM (active) and 20.6 µM (active) | 10.2 µM (active) and 21.5 µM (active) | 5.02 µM (active) and 5.67 µM (active) | 11.8 µM (active) and 30.3 µM (active) | 9.53 µM (active) | 1.18 µM (active) and 10.5 µM (active) | 4.12 µM (active) and 14.7 µM (active) | – |
| CC(C)(O)C(=O)Nc1ccc([N+](=O)[O-])c(C(F)(F)F)c1 | inactive | inactive | inactive | inactive | inactive | – | inactive | inactive | inactive | inactive | – | – | – | – | 24.6 µM (active) | – | – | – | – | – |
| O=C(O)C(F)(F)C(F)(F)C(F)(F)C(F)(F)C(F)(F)C(F)(F)C(F)(F)C(F)(F)F | inactive | – | inactive | – | inactive | – | – | – | – | – | – | – | 29.7 µM (active) and 44.1 µM (active) and 45.2 µM (active) | 41.7 µM (active) | 27.7 µM (active) and 45.9 µM (active) and 43.7 µM (active) | 32.7 µM (active) and 50.1 µM (active) and 52.7 µM (active) | 26.2 µM (active) | 32.3 µM (active) and 23.3 µM (active) and 40.2 µM (active) | 37.2 µM (active) and 49.1 µM (active) and 30 µM (active) | – |
| C=CC(=O)NCNC(=O)C=C | inactive | inactive | inactive | inactive | inactive | inactive | inactive | inactive | inactive | inactive | – | – | – | – | – | – | – | – | – | – |
| O=C(O)C(F)(F)C(F)(F)C(F)(F)C(F)(F)C(F)(F)F | inactive | inactive | inactive | inactive | inactive | inactive | inactive | inactive | inactive | inactive | – | – | – | – | – | – | – | – | – | – |
| ClC(Cl)=C(c1ccc(Cl)cc1)c1ccc(Cl)cc1 | inactive | – | – | inactive | – | inactive | inactive | inactive | inactive | – | – | 34.9 µM (active) | – | 28.6 µM (active) | – | – | – | – | 13.1 µM (active) | 32.8 µM (active) |
| Nn1cnnc1 | inactive | inactive | inactive | inactive | inactive | inactive | inactive | inactive | inactive | inactive | – | – | – | – | – | – | – | – | – | – |
| CO/C=C(/C(=O)OC)c1ccccc1COc1cccc(C(F)(F)F)n1 | inactive | inactive | inactive | inactive | – | – | inactive | inactive | inactive | inactive | – | – | – | 4.02 µM (active) | 3.97 µM (active) | – | – | – | – | – |
| Clc1ccc(Cl)cc1 | inactive | inactive | inactive | inactive | inactive | inactive | inactive | inactive | inactive | inactive | – | – | – | – | – | – | – | – | – | – |
| CC#Cc1cc(C)nc(Nc2ccccc2)n1 | inactive | inactive | inactive | inactive | – | inactive | inactive | inactive | inactive | inactive | – | – | – | 18.1 µM (active) | – | – | – | – | – | – |
| O=S(=O)(O)C(F)(F)C(F)(F)C(F)(F)C(F)(F)F | inactive | inactive | inactive | inactive | inactive | inactive | inactive | inactive | inactive | inactive | – | – | – | – | – | – | – | – | – | – |
| CC1=C2C[C@H]3[C@@H](CC=C4C[C@@H](O)CC[C@@]43C)[C@@H]2CC[C@]12O[C@@H]1C[C@H](C)CN[C@H]1[C@H]2C | inactive | – | inactive | inactive | inactive | inactive | inactive | inactive | inactive | inactive | – | – | – | – | – | – | – | – | – | – |
| Cc1cc2c3c(c1)C(c1ccccc1)=N[C@@H](NC(=O)c1ccncc1)C(=O)N3CC2 | inactive | inactive | inactive | inactive | inactive | inactive | inactive | inactive | inactive | inactive | – | – | – | – | – | – | – | – | – | – |
| O=C(N[C@H]1CN2CCC1CC2)c1cc2ccoc2cn1 | inactive | inactive | inactive | inactive | inactive | inactive | inactive | inactive | inactive | inactive | – | – | – | – | – | – | – | – | – | – |

From PubChem BioAssay (EPA / NIEHS)
